The text below walks through data of ChEMBL document CHEMBL4513154, “CO-ADD screening of Jain University (India) compounds”.

One assay deals with Staphylococcus aureus. Particulars: Concentration 32 ug.mL-1; ASSAY_TEST Inhibition of Bacterial Growth; detection method Absorption (OD600); MEDIA CAMHB; plate type 384well; NBS; CORNING #3640; time 18 hr.
A further assay concerns Escherichia coli. As to conditions: Concentration 32 ug.mL-1; ASSAY_TEST Inhibition of Bacterial Growth; detection method Absorption (OD600); MEDIA CAMHB; plate type 384well; NBS; CORNING #3640; time 18 hr.

Results with a measured potency or affinity are listed apart.

By Inhibition is commonly meant the change of the read-out against control, counted positive when it falls. Consider `Clc1ccc2c(c1)nc(-c1cscn1)n2Cc1ccc(Cl)nc1`, for which the Inhibition is recorded as -10.99% with Staphylococcus aureus and -7.54% with Escherichia coli.

In the case of `Clc1ccc(Cn2c(-c3cscn3)nc3ccccc32)cn1`, the Inhibition with Staphylococcus aureus is recorded as 3.88%; in the assay on Escherichia coli, -1.48%.

For the compound `Clc1ccc(Cn2c(-c3cscn3)nc3c(Cl)cccc32)cn1`, the Inhibition is given as -6.34% with Staphylococcus aureus and -8.9% with Escherichia coli.
